From paper PMC4336329 (PLoS ONE, 2015)
Among all 310,000 compounds or so, about 14,000 (4.5%) showed an effect of 50% or more. The effect is printed as a negative number. For the sample, strong results were picked, then their nearest neighbours and some compounds at random.

What follows are compounds tested against human ether-à-go-go-related gene (hERG) potassium channel (human, UniProt Q12809) (assay: primary screen, population patch clamp on CHO cells stably expressing hERG; higher = less effect of the substance).
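Note: peak tail current of the secondary pulse compared with the same well before compound.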

Chain of human ether-à-go-go-related gene (hERG) potassium channel (Q12809 whole entry, looked up): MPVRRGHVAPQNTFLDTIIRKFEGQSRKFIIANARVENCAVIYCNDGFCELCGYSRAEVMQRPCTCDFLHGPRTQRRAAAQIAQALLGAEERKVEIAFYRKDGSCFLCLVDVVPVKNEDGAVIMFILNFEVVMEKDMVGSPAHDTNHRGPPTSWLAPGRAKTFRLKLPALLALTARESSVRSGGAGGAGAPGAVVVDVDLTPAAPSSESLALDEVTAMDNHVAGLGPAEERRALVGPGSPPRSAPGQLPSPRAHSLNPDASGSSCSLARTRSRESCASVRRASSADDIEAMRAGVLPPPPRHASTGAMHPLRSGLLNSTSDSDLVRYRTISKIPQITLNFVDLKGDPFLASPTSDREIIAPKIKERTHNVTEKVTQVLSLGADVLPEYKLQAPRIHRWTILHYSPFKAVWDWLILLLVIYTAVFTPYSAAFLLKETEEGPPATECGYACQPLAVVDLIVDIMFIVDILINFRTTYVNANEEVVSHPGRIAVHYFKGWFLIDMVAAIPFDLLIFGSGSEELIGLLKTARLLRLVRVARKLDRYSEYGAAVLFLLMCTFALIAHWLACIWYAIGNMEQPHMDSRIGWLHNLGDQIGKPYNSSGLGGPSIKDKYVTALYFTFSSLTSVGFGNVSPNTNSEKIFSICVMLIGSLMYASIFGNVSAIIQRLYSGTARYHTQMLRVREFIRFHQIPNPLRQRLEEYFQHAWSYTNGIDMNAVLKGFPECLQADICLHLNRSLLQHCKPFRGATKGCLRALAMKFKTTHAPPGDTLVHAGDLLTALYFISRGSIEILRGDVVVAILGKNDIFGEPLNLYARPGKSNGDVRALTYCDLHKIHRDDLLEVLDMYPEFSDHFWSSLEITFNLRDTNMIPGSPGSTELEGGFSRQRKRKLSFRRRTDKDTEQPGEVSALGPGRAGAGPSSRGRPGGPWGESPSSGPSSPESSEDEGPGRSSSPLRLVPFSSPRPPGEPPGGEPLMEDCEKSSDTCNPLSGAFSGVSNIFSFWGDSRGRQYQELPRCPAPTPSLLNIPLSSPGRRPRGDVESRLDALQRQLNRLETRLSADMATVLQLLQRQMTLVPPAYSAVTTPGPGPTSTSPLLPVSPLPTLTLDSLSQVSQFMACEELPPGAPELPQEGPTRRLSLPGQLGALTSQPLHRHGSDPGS

Row | Compound | hERG current change (%, negative = inhibition) at 10uM
1 | Cc1ccccc1C(=O)Nc1ccc2nc3n(c(=O)c2c1)CCC3 | -9.1%
2 | COC(=O)[C@@H]1Cc2c([nH]c3ccccc23)C(C)N1C(=O)c1ccccc1 (some centres unmarked) | 3.27%
3 | CC1=CC(C)(C)Nc2ccc(Cc3ccc4c(c3)C(C)=CC(C)(C)N4)cc21 | 13.9%
4 | COc1cc(OC)c(OC)cc1CN1CCN(c2ccc(F)cc2)CC1 | -68.5%
5 | C=CCN(c1ccccc1)S(=O)(=O)c1cccc(C(=O)NCC(c2ccccc2OC)N2CCCC2)c1 (centres unmarked) | -70.5%
6 | CN1CCN(Cc2nc(N)nc(Nc3ccc4c(c3)OCCO4)n2)CC1 | -26.1%
7 | Cc1ccc(CN2C(=O)CCC2C(=O)NCCN(CC(C)C)CC(C)C)cc1 (centres unmarked) | -13.4%
8 | CC(=O)Nc1ccc(NS(=O)(=O)C(F)(F)F)cc1 | 31.2%
9 | O=S(=O)(Nc1ccc(N2CCOCC2)cc1)c1cc(Cl)ccc1Cl | 4.1%
10 | Br.COc1ccc(C2=CSC3=NCCN23)cc1 | -6.09%
11 | Br.C=CCn1c(=N)n(CC(=O)c2ccccc2)c2ccccc21 | -23.9%
12 | O.O=C(OCC1OC2C(Oc3nc(=O)ccn32)C1O)c1ccccc1 (centres unmarked) | -0.213%
13 | CCOc1ccccc1CNn1cnnc1 | 2.62%
14 | CCC(C)(C)n1nnnc1C(c1ccccc1OC)N1CCSCC1 (centres unmarked) | -24.1%
15 | NC(=O)C1CCN(S(=O)(=O)Cc2ccccc2Cl)CC1 | 14.8%
16 | Cc1cc2nc(C3CCN(CC4COc5ccccc5O4)CC3)[nH]c2cc1C (centres unmarked) | -73.9%
17 | COc1cccc(C(c2nnnn2Cc2ccc(F)cc2)N2CCC(C(N)=O)CC2)c1OC (centres unmarked) | -24.8%
18 | COc1ccc(C(=O)CCc2ccccc2)cc1 | 9.03%
19 | N#Cc1ccc(S(=O)(=O)N2CCN(Cc3cccs3)CC2)cc1 | -61.2%
20 | Cl.Nc1ccc2c(c1)OCCOCCOCCOCCOCCO2 | -33.5%
21 | O=C(Cc1c(Cl)cccc1Cl)OCC(=O)N1CCN(C(=O)c2ccco2)CC1 | -14.9%
22 | Cn1cc(CN2CCC(C(O)c3cccs3)CC2)c(-c2cccc(Cl)c2)n1 (centres unmarked) | -57%
23 | CN(CCCC1CCCC1)C(=O)CCc1nnc(-c2ccccc2)o1 | -22.7%

Row | Compound | hERG current change (%, negative = inhibition) at 10uM
24 | CCN(CC(=O)Nc1c(F)cccc1F)C(=O)CCc1nc2ccccc2c(=O)[nH]1 | 8.25%
25 | Cc1cc(C(F)F)n2nc(C(=O)Nc3sc4c(c3C#N)CCC4)nc2n1 | 18.3%
26 | CN1CCN(c2nc3c(c(=O)[nH]c(=O)n3C)n2Cc2ccc(Cl)cc2)CC1 | -15.5%
27 | Cc1c(Cl)cccc1NC(=O)Nc1ccn(C)n1 | 5.52%
28 | COc1cc(/C=C2\S/C(=N/S(=O)(=O)c3ccccc3)NC2=O)c([N+](=O)[O-])cc1OC | 4.25%
29 | CN1CCN(c2ccc(NC(=O)c3ccc4c(c3)OCO4)cc2)CC1 | -38.3%
30 | CC(OC(=O)CCc1nc2ccccc2c(=O)[nH]1)C(=O)c1ccc(C(C)(C)C)cc1 (centres unmarked) | -12.3%
31 | Cc1cc(C)c2nc(N3CCC(C(=O)NCCCN4CCCCC4)CC3)sc2c1 | -37.2%
32 | O=C(NCCCN1CCN(c2ccccc2F)CC1)Nc1ccc(F)cc1 | -66.3%
33 | Cc1cccc(C)c1-n1c(C)nn(CC#N)c1=O | 19.1%
34 | O=c1c2ccccc2nc(/C=C/c2ccc3c(c2)OCO3)n1-c1ccccc1 | -26%
35 | O=C1c2ccccc2S(=O)(=O)c2cc(C(=O)N3CCC(O)CC3)ccc21 | 6.7%
36 | CCN(CC)S(=O)(=O)c1ccc(F)c(C(=O)NCCCN2CCOCC2)c1 | -11.7%
37 | CCCC1=Nc2cc(C(=O)N3CCC(C(N)=O)CC3)ccc2Sc2ccccc21 | 4.75%
38 | COc1ccc(NC(=O)N2CCCC(c3nc(-c4ccc(OC)cc4)no3)C2)cc1 (centres unmarked) | -4.38%
39 | CC1CCN(CCCOc2ccc(Br)cc2Cl)CC1 | -72.8%
40 | CC(c1c(O)c2ccccc2[nH]c1=O)C1(C)CCC(O)C(C)(C)O1 (centres unmarked) | -2.48%
41 | O=C(Nc1ccccc1)N1CCCN(c2nccc(C(F)(F)F)n2)CC1 | -5.36%
42 | Brc1ccc(OCc2nc(-c3ccccn3)n[nH]2)cc1 | -3.04%
43 | CCCCC1(C)NC(=S)N2N1C(=S)NC2(C)CCCC (centres unmarked) | 15.1%
44 | Cc1nc2ccccc2n1Cc1ccccc1 | 15.8%
45 | S=c1[nH]nc(Cc2ccccc2)n1Cc1ccco1 | -5.08%
46 | Cc1cccc(NS(=O)(=O)c2c(C)nc3scc(C)n3c2=O)c1 | -65.2%

Row | Compound | hERG current change (%, negative = inhibition) at 10uM
47 | Cc1ccc(-c2cn(-c3ccccc3)c3[n+]2CCCS3)cc1.[Br-] | -29.1%
48 | O=C(NCCCN1CCc2ccccc2C1)C1CCN(S(=O)(=O)N2CCC3(CC2)OCCO3)CC1 | -12.4%
49 | CCS(=O)(=O)N1CCC(C(=O)c2ccc(Cl)cc2)CC1 | -47.3%
50 | O=C(O)C(=O)O.O=C(c1ccncc1)N1CCN(C2CCC(c3ccccc3)CC2)CC1 (centres unmarked) | -63.4%
51 | COc1ccc(N2CCN(Cc3nc(-c4ccccc4)no3)CC2)cc1 | 8.23%
52 | COC(=O)c1cccc(NC(=S)Nc2ccccc2Cl)c1 | -3.48%
53 | Cc1ccc(S(=O)(=O)N2CCOCC2)cc1C(=O)OCC(=O)c1ccc(Br)cc1 | 14.7%
54 | COc1cc(C(=O)N2CCC(O)(c3ccccc3)CC2)cc(OC)c1OC | 14.7%
55 | CC1(C(=O)Nc2nnc(SCc3ccccc3)s2)Cc2ccccc2C(=O)O1 (centres unmarked) | -24.6%
56 | Cc1nc2nc(SCc3ccc([N+](=O)[O-])cc3)[nH]c2cc1Br | 1.02%
57 | O=C(CSc1nnc(CNC(=O)c2cccs2)o1)Nc1ccc(Cl)cc1 | -4.26%
58 | CN(CC1CCCN(CCc2cccc(C(F)(F)F)c2)C1)C(=O)c1ccc2nc[nH]c2c1 (centres unmarked) | -33.1%
59 | O=C(/C=C/c1ccccc1Cl)Nc1ccc(-c2nnc3n2CCCCC3)cc1 | -6.47%
60 | CC(C)n1nnc2ccccc2c1=O | 10%
61 | CCCCCCCNC(=O)C1(CC2CC(c3ccc(Cl)cc3)=NO2)CCNCC1 (centres unmarked) | -63.1%
62 | Cc1cccc(C)c1-n1nnnc1C1(Nc2ccccc2)CCCCC1 | -4.36%
63 | Cc1ccc2c(c1)C(c1ccccc1)N(C(=O)c1ccccc1[N+](=O)[O-])CC(=O)N2 (centres unmarked) | -40.5%
64 | CC(C)(C)c1ccc(OCC(O)CN2CCCC2)cc1.Cl (centres unmarked) | -35.7%
65 | O=C(O)C(=O)O.O=C(c1cccnc1)N1CCN(Cc2ccccc2Br)CC1 | 4.7%
66 | COc1ccc(NC(=O)[C@@H]2CCCN2C(=O)[C@@H]2Cc3ccccc3CN2C(=O)OC(C)(C)C)cc1 | 14.8%
67 | COc1ccc(C(C)C)cc1S(=O)(=O)N1CCC(C(=O)NCc2cccnc2)CC1 | -5.48%
68 | CCOC(=O)C1=C(N)Oc2ccc3ccccc3c2C1c1cccnc1 (centres unmarked) | 0.98%
69 | CCOc1ccc(OCCOCCN2CCOCC2)cc1.O=C(O)C(=O)O | 0.827%

Row | Compound | hERG current change (%, negative = inhibition) at 10uM
70 | CCCCC1(CCCC)C(=O)NC(=Nc2cccc(C)c2)NC1=O | 0.0469%
71 | CCOC(=O)N1CCN(C(=O)c2ccccc2N(Cc2ccccc2)S(=O)(=O)c2ccc(OC)cc2)CC1 | -26.3%
72 | CC(=O)Nc1ccc(N2C(=O)c3cccc4c(O)ccc(c34)C2=O)cc1 | 13.4%
73 | Cc1ccc(S(=O)(=O)Nc2cccc(C(=O)NCC(C)(C)N3CCOCC3)c2)cc1F | -50.3%
74 | O=C(O)/C(=C\c1cccs1)c1ccccc1 | 0.00478%
75 | Cl.OC(COCC1COc2ccccc2O1)CN1CCN(c2ccccc2F)CC1 (centres unmarked) | -58.9%
76 | O=C(CN(Cc1ccco1)C(=O)CNS(=O)(=O)c1ccc(F)cc1)NCc1ccccc1 | -28.4%
77 | O=C(NCC1CCCO1)C1CCN(C(=O)c2ccc(Cl)cc2)CC1 (centres unmarked) | -1.73%
78 | COc1ccccc1C1CC(c2cccs2)=Nc2ccccc2S1 (centres unmarked) | 14.4%
79 | O=C(CSc1nc2ccccc2c(=O)n1CC1CCCO1)NCc1ccccc1 (centres unmarked) | -11%
80 | Cc1cc(S(=O)(=O)Nc2ccc(C(=O)NCCCN3CCCC3=O)cc2)ccc1F | 8.37%
81 | CC(=O)c1ccc(N2CCN(C(=O)C3CCN(S(=O)(=O)c4ccc5c(c4)CC(C)N5C(=O)C4CC4)CC3)CC2)cc1 (centres unmarked) | -8.83%
82 | Cc1ccc(C(=O)N/C(N)=N/c2nc3ccccc3o2)cc1 | -2.82%
83 | CCCC(=O)Nc1ccccc1N1CCN(C(=O)C(C)C)CC1 | 11.4%
84 | CCOc1ccc(CNc2nc3ccccc3n2CCN2CCOCC2)cc1.Cl | -64.2%
85 | CC/C=C/C(=O)N1CC2(CC(c3cccc(NC(=O)COc4ccc(Cl)cc4)c3)=NO2)C[C@H]1C(N)=O (some centres unmarked) | -64.7%
86 | O=S(=O)(c1ccccc1F)N1CCN(c2nc(-c3cccnc3)nc3ccccc23)CC1 | -41.9%
87 | Cc1cccc(-n2c(C)cc(C)c(C#N)c2=O)c1 | 7.18%
88 | CN1CCN(c2oc(-c3ccc([N+](=O)[O-])cc3)nc2C#N)CC1 | -66.1%
89 | O=c1cc(N2CCCCC2)c(-c2ccccc2)nn1Cc1ccc(Cl)cc1 | -1.99%
90 | CN(CCOc1ccccc1)C(=O)c1ccc(Cl)c(S(=O)(=O)N2CCCCC2)c1 | -67.4%
91 | CC(=O)N1CCC2(CC1)CC(=O)c1cc(OCC(=O)N3CCCC3)ccc1O2 | 9.03%
92 | O=C(CCC(=O)N1CCN(c2cccc(Cl)c2)CC1)N1CCN(c2ccccc2)CC1 | -55.6%
